The results in this text go back to PubChem BioAssay (NCATS).

Assay [1] deals with Cytochrome P450 2C9 (Homo sapiens) (UniProt P11712). The assay is described as follows: Cytochrome P450 family 2 subfamily C member 9 (CYP2C9) small molecule antagonists: luciferase biochemical (cell-free) qHTS assay (AID 1645842; active = well fitted curve in the direction sought with a large enough effect in the repeat runs; an effect the other way counts as inactive or inconclusive; note: nearly all actives have a fitted effect of over 55% in size; note: potency is the fitted concentration of half-maximal effect). The procedure, abridged: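 Luminescence, after 20 min with luciferin detection reagent, reflected CYP2C9 turnover during a 1 h NADPH-driven reaction at 37C. Enzyme-substrate mix contained 0.4% bovine serum albumin and was preincubated with compound 10 min at room temperature.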
Cytochrome P450 2C9 (Homo sapiens), sequence (P11712 whole entry, looked up): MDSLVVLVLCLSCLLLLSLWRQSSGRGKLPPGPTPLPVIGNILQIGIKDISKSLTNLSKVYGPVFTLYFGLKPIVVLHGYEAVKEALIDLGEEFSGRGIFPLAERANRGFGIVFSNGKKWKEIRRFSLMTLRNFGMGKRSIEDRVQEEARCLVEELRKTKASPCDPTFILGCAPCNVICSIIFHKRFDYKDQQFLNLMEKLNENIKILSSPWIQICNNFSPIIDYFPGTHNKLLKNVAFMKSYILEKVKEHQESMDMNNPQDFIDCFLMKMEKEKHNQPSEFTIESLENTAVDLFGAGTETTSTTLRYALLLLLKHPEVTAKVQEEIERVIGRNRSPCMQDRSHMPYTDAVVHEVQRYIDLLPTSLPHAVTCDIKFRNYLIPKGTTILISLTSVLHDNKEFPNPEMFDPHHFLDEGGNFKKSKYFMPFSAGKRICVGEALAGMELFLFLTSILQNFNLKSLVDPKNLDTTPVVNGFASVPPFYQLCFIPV
(Quantitative high-throughput screening tests each substance at several concentrations.)

The target in assay [2] is Rap guanine nucleotide exchange factor 3 (Homo sapiens) (UniProt O95398). The assay is described as follows: Confirmatory qHTS for antagonist of cAMP-regulated guanine nucleotide exchange factor 3 (EPAC1) (AID 1645880). Note: potency is the fitted concentration of half-maximal effect; nearly all actives have a fitted effect of over 55% in size. The method in brief: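 Nucleotide exchange uses 100 nM EPAC1, 250 nM RAP1B-BODIPY-GDP and 50 uM GDP, with compounds in a concentration-titration series. After 5 min at room temperature, fluorescence (480 nm ex/540 nm em) is read every 5 min for 30 min. Data are normalized to control ATA and DMSO.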
Rap guanine nucleotide exchange factor 3 (Homo sapiens), sequence (O95398 whole entry, looked up): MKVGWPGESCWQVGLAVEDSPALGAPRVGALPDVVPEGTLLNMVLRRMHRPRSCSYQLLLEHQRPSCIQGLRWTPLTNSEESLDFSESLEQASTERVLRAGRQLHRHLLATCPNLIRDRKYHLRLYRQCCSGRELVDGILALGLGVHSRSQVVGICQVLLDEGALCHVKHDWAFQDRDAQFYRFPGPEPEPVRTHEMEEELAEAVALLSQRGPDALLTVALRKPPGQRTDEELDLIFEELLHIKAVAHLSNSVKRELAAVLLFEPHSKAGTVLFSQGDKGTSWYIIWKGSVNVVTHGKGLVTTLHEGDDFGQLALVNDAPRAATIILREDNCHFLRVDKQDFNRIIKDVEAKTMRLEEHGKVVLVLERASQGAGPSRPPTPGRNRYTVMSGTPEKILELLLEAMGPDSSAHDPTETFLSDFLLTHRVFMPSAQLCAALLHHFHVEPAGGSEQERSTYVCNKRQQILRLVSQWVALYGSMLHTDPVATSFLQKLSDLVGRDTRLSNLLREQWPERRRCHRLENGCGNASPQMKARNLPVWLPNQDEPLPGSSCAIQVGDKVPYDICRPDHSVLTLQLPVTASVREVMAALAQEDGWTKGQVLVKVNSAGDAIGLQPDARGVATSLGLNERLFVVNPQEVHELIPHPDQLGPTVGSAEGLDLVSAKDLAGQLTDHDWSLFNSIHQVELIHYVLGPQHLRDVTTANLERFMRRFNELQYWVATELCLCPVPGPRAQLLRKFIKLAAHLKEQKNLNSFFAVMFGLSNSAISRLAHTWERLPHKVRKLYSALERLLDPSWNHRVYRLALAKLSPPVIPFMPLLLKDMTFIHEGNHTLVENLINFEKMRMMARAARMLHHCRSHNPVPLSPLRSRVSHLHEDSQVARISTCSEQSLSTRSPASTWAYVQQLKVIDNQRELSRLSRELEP

For assay [3] the target is unchanged. Kind of assay: Confirmatory qHTS for agonist of cAMP-regulated guanine nucleotide exchange factor 3 (EPAC1) (AID 1645881).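 Note: EPAC1 catalysed release of BODIPY-GDP from Rap1B seen as fluorescence loss; nearly all actives have a fitted effect of over 75% in size.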
Assay [4] concerns the target Rap guanine nucleotide exchange factor 4 (Homo sapiens) (UniProt Q8WZA2). Kind of assay: Confirmatory qHTS for agonist of cAMP-regulated guanine nucleotide exchange factor 4 (EPAC2) (AID 1645884).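 Note: nucleotide exchange releases bodipy-GDP from Rap1 and this lowers its fluorescence; nearly all actives have a fitted effect of over 65% in size.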
Assay [5] shares this target. The assay is described as follows: Confirmatory qHTS for antagonist of cAMP-regulated guanine nucleotide exchange factor 4 (EPAC2) (AID 1645885). Note: nearly all actives have a fitted effect of over 25% in size.
Assay [6] deals with Rap guanine nucleotide exchange factor 3 (Homo sapiens) (UniProt O95398). The assay is described as follows: Counterscreen qHTS for antagonist of cAMP-regulated guanine nucleotide exchange factor 3 (EPAC1) (AID 1645888).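 Note: fluorescence loss as bound BODIPY-GDP is released from Rap1B.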 The procedure, abridged: (§1)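 Rap1B–BODIPY-GDP (250 nM) with 50 uM GDP; compounds pin-transferred to 9.74 nM–152 uM final (activator) or from 7.32 nM upwards (inhibitor). Fluorescence Ex/Em 480/540 nm read at 5 and 30 min, then after adding cAMP or buffer, at room temperature.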
(In general: Counterscreens check selectivity or assay interference.)

For assay [7] the target is unchanged. The assay is described as follows: Counterscreen qHTS for agonist of cAMP-regulated guanine nucleotide exchange factor 3 (EPAC1) (AID 1645889). Note: nearly all actives have a fitted effect of over 40% in size. The method in brief:
as §1

For assay [8], the target named is Glutathione peroxidase 1 (Homo sapiens) (UniProt P07203). Kind of assay: Primary qHTS Assay for Inhibitors of Recombinant Selenoprotein Glutathione Peroxidase 1 (GPX1) (AID 1845191). Note: nearly all actives have a fitted effect of over 65% in size. The method in brief:
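GR-coupled assay: compounds preincubated 30 min at room temperature with GPX1, then reaction started with CHP; final 10 nM GPX1, 1 mM GSH, 0.5 mM CHP, 0.5 mM NADPH, 100 nM GR, 0.01% BSA, pH 7.5 Tris buffer. NADPH fluorescence (340/450 nm) read at 0 and 15 min.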

Assay [9] addresses Phospholipid hydroperoxide glutathione peroxidase GPX4 (Homo sapiens) (UniProt P36969). The assay is described as follows: Primary qHTS Assay for Inhibitors of Recombinant Selenoprotein Glutathione Peroxidase 4 (GPX4) (AID 1845192). Note: series mostly up to about 50 µM; nearly all actives have a fitted effect of over 65% in size. The method in brief: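 GR-coupled assay: recombinant GPX4 preincubated 30 min with compound at room temperature; final 200 nM GPX4, 1 mM GSH, 0.5 mM cumene hydroperoxide, 0.5 mM NADPH, 100 nM GR, 0.01% BSA, pH 7.5 Tris. NADPH fluorescence (340/450 nm) read at 0 and 15 min.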

In assay [10] the target is N-terminal Xaa-Pro-Lys N-methyltransferase 1 (Homo sapiens) (UniProt Q9BV86). The assay is described as follows: Confirmatory qHTS for Inhibitors of N-terminal methyltransferase 1 (NTMT1): MTaseGlo Assay (AID 1645874). Note: nearly all actives have a fitted effect of over 65% in size. Note: potency is the fitted concentration of half-maximal effect. The method in brief: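 NTMT1 (125 nM) preincubated 15 min with compound and 100 uM SAM, then 1 uM SPKRIA peptide added for 30 min at room temperature. SAH detected by MTase-Glo luminescence; normalized to no-enzyme and DMSO controls, fitted to 4-parameter Hill.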
N-terminal Xaa-Pro-Lys N-methyltransferase 1 (Homo sapiens), sequence (Q9BV86 whole entry, looked up): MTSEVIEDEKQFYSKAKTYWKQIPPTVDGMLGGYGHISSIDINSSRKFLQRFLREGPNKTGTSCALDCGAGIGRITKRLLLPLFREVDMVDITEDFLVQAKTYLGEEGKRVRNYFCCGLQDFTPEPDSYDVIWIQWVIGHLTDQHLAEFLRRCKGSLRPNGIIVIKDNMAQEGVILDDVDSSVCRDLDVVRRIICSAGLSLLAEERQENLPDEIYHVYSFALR

Molecules are shown by their SMILES. Records with an inconclusive call do not appear. Calls of active or inactive are those of the source. Unless noted, calls come from the whole dose curve; as a rule, active = well fitted curve in the direction sought with a large enough effect; inconclusive = small, poorly fitted or top-dose-only effect, or another doubt; inactive = no such curve, though single readings can be large; an effect the other way counts as inactive or inconclusive.

Glutathione peroxidase 1 (Homo sapiens), sequence (P07203 whole entry, looked up): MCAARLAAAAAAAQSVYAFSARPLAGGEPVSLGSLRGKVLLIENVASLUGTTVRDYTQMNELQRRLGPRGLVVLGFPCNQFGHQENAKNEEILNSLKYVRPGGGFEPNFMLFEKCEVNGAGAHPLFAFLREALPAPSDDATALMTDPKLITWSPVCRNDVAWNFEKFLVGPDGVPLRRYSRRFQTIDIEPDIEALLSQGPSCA
Rap guanine nucleotide exchange factor 4 (Homo sapiens), sequence (Q8WZA2 whole entry, looked up): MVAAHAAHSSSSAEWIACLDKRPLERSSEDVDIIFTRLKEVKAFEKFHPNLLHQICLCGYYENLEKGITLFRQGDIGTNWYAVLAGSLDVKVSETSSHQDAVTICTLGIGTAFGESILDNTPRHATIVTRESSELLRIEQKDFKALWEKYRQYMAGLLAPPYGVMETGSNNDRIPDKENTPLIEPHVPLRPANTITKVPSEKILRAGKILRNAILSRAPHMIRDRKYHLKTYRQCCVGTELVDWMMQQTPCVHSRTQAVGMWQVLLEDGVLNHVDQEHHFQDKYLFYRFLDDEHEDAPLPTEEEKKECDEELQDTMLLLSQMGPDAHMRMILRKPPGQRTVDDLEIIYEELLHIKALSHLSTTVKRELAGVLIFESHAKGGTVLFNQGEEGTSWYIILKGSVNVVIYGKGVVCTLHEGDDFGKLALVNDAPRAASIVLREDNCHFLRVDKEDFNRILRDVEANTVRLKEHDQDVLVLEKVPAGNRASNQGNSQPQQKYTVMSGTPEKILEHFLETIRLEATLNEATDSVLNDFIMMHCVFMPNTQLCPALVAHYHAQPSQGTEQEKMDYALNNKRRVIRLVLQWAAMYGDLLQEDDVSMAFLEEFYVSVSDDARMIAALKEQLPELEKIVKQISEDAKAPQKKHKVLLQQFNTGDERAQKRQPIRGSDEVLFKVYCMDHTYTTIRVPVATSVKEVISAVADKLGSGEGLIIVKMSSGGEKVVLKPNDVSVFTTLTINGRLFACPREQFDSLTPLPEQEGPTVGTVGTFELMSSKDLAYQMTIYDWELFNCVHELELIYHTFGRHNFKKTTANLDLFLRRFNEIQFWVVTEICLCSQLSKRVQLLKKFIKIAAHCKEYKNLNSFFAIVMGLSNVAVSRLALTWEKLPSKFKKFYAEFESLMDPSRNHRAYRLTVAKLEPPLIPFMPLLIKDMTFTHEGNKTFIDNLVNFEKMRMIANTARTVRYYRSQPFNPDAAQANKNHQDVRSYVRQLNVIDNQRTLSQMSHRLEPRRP
Phospholipid hydroperoxide glutathione peroxidase GPX4 (Homo sapiens), sequence (P36969 whole entry, looked up): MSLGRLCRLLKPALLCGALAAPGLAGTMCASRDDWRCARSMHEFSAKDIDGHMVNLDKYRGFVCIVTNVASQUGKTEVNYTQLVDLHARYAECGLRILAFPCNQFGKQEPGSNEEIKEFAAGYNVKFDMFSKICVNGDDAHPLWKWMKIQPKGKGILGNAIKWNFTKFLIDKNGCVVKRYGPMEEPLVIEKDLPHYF

Turning to `COc1ccccc1NC(=O)CSc1nc(-c2ccc(C(C)(C)C)cc2)c(C#N)c(=O)[nH]1`, the Potency in assay [1] was 0.756 µM (active); in assay [2], 67.5 µM (active). Moreover, the Potency result in assay [3], in [4], in [6] and in [7] was “inactive” in each case. For the same compound, the outcome in [5] is “inactive [at 12.7 µM]”.

Take `CCN(CC)C(=O)[C@]1(c2ccccc2)C[C@H]1CN`: the Potency result in assay [1], in [8] and in [9] was “inactive” each time.

Consider `O=c1[nH]c2ccc(S(=O)(=O)Nc3cc(Cl)ccc3O)cc2o1`, for which the Potency in assay [1] was 9.52 µM (active).

Turning to `Cc1ccc(-n2ncc3c(NCCO)ncnc32)cc1Cl`, in assay [10], the Potency was 31.6 µM (active).

Take `COc1cc2c(NC3CCN(C(C)C)CC3)nc(N3CCCN(c4ccccc4)CC3)nc2cc1OCCCN1CCCC1`: the Potency in [10] is 55.5 µM (active).

Turning to `Oc1cccc(Nc2cc(-c3ccccc3)ncn2)c1`, the Potency in assay [10] was 39.8 µM (active).

Regarding `Cc1cccc(-n2cnc3cc(C(=O)NC4CCCC4)ccc32)c1`, the Potency in assay [10] was 39.8 µM (active).

`CCOc1ccc(NC(=O)Cn2cc(C(=O)c3ccco3)c3ccccc32)cc1`: the Potency in assay [1] was 4.77 µM (active).

In the case of `CCCn1c(/C=C/c2ccccc2)nc2ccccc21`, the Potency entry in assay [10] was “inactive”.

Regarding `CCOc1ccccc1N1CC(c2nc3ccccc3n2CCCCOc2cc(C)ccc2C)CC1=O` (stereo not drawn), the Potency result in assay [10] is “inactive”.

`CC(C)c1ccc(NC(=O)CSC2=Nc3ccccc3C3=NC(CC(=O)NC4CCCCC4)C(=O)N23)cc1` (stereo not drawn): the Potency in [1] is 12 µM (active).

In the case of `Cc1ccc(/C=C/c2nc3ccccc3[nH]2)cc1`, in [10], the Potency was 6.49 µM (active).

With `Cc1ccc(Nc2ncnc3c2cnn3-c2ccccc2)c(C)c1`, in assay [10], the Potency was 3.98 µM (active).

`Cc1ccc2nc(NC(=O)CSc3nccn3Cc3ccccc3)sc2c1`: in assay [1], the Potency is 9.52 µM (active).

In the case of `O=C(CSc1nc2ccccc2n1Cc1cccc(Cl)c1)N1CCN(c2ccc(F)cc2)CC1`, the Potency in assay [1] is 3.38 µM (active).

As for `COc1cc2c(NC3CCN(CC4CCCCC4)CC3)nc(N3CCCN(C)CC3)nc2cc1OCCCN1CCCCC1`, the Potency in assay [10] was 34.5 µM (active).

For `CCCCCCCCC=CCCCCCCCC(=O)NCCOC(=O)CC(C(=O)O)S(=O)(=O)O` (stereo not drawn), the Potency in [1] is 8.49 µM (active). Moreover, the Potency entry in assay [8] and in [9] was “inactive” in each case.

Regarding `Cc1ccc(-n2ncc3c(NCCCN(C)C)ncnc32)cc1Cl`, the Potency in [10] is 39.8 µM (active).
